# A3A deaminase – inhibitors of human APOBEC3A DNA deaminase; P31941; recombinant A3A, FAM/TAMRA ssDNA deamination fluorescence; inhibition, % at 20 µM; 330,000 compounds, 0.41% hits;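 active means at least 40% inhibition at 20 µM here, with at most 30% in a related deaminase screen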
# APOBEC3G inh – blocks human APOBEC3G single-stranded DNA deamination | recombinant A3G, ssDNA deamination FAM/TAMRA fluorescence | AID 493012 | 330,000 compounds, 0.28% hits | inhibition, % at 20 µM | Q9HC16;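 active means inhibition of at least 40% at 20 µM, with no more than 30% in the related APOBEC3A deaminase screen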
# Target sequence (Q9HC16 whole entry, looked up): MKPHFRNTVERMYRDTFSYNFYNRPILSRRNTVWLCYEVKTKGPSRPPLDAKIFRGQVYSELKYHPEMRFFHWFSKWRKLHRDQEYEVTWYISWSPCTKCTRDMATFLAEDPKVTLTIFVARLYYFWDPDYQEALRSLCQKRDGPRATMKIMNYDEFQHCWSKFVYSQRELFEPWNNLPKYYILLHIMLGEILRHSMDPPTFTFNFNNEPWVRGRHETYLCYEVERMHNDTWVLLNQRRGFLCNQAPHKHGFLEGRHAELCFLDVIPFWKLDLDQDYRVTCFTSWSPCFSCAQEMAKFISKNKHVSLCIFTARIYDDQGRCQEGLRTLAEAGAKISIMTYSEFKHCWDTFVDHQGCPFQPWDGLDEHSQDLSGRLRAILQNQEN
# MITF act – activators of MITF-driven TRPM1 promoter activity in SK-MEL-5 cells | SK-MEL-5 TRPM1-promoter luciferase, 24 h; % of positive control, neutral wells = 0 | activation, % at 12.5 µM | 300,000 compounds, 0.75% hits;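 active means mean activation of at least 80% with every replicate also reaching 80%; inconclusive means mean reaches 80% but some replicate falls short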
# Wnt act – Wnt/beta-catenin pathway activation; Wnt/beta-catenin reporter cell assay, activator, plate reader; activation, % at 9.35 µM; 300,000 compounds, 1.2% hits; in the data active means activation above about 30%, passing the limit was not always enough; inconclusive means no clear call, values can overlap the other calls
# PHOSPHO1 inh – PHOSPHO1 (human) inhibition; AID 1565; recombinant PHOSPHO1, absorbance phosphatase assay; 290,000 compounds, 1.1% hits; inhibition, % at 13.3 µM; Q8TCT1; in the data active means inhibition above about 60%
# Target sequence (Q8TCT1 whole entry, looked up): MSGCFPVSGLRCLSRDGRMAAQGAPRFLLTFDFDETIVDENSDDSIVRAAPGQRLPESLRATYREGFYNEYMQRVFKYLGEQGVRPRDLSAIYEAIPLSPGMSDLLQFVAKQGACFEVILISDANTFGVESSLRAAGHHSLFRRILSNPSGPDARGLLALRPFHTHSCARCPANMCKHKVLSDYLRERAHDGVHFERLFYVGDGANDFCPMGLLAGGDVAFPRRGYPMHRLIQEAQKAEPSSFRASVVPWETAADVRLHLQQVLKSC
# esBAF inh – inhibitors of esBAF chromatin remodeling in mouse ES cells | Bmi1-luciferase knock-in reporter, 24 h; 100% = twice the neutral-well signal | reporter increase, % at 12.5 µM | 350,000 compounds, 2% hits; in the data active means activation above about 40%; inconclusive means no clear call, values can overlap the other calls;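 further: a rise in the Bmi1 reporter signal indicates esBAF inhibition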
# Numbers stand for hits; i = inactive; ? = inconclusive; nt = not tested or not shown. Most compounds without a hit are left out; they make up all but 3.6% or so of the library.
SMILES,A3A deaminase,APOBEC3G inh,MITF act,Wnt act,PHOSPHO1 inh,esBAF inh
Cc1c(C(=O)Nc2cccc([N+](=O)[O-])c2)csc1-c1ccccc1,i,i,i,nt,i,49.7
O=c1/c(=C\c2ccc(F)cc2)sc2n1CCCN=2,i,i,i,53.3,i,nt
CCCSc1nc2c(cnn2-c2ccccc2)c(=O)n1N,i,i,nt,41,i,i
COc1ccc(C(=O)O/N=C(\N)c2ccc(Br)cc2)cc1,i,i,i,35,nt,59
Cc1noc(C)c1S(=O)(=O)Nc1ccc2c(c1)C(=O)N([C@@H](C)CO)C[C@H](C)[C@@H](CN(C)S(=O)(=O)c1ccccc1)O2,nt,nt,nt,nt,nt,i
COc1cccc(C(=O)Nc2cc(C(=O)NCCc3ccccc3)ccc2Cl)c1,i,i,i,i,i,i
COc1ccc(C2=NNC(=O)C2(C)Br)cc1 (stereo not drawn),nt,nt,i,51.2,nt,nt
N#C/C(=C\c1ccccc1O)C(=O)Nc1cccnc1,i,i,93.9,35.7,i,i
Cc1ccc(Nc2nc(C)cs2)cc1,i,i,i,58,65,i
C[C@@H]1CN([C@@H](C)CO)C(=O)c2cc(NS(=O)(=O)c3ccc(Cl)cc3)ccc2O[C@@H](C)CCCCO[C@H]1CN(C)C(=O)Cc1ccccc1,nt,nt,nt,nt,nt,i
C[C@H](CO)N1C[C@H](C)[C@@H](CN(C)Cc2ccncc2)Oc2c(NC(=O)Nc3ccc(F)cc3)cccc2C1=O,nt,nt,nt,nt,nt,i
CCc1ccc(C2CC(=O)N3CN(c4ccccc4)CSC3=C2C#N)cc1 (stereo not drawn),i,i,nt,i,85.7,i
CN1c2ccc(C#Cc3cccnc3)cc2[C@H]2[C@H](CCN2S(=O)(=O)c2cccc(F)c2)[C@@H]1CO,nt,nt,nt,nt,nt,i
S=C(Nc1ccccc1)Nc1nccs1,i,i,i,i,i,60
O=C(NN=C1CCCC1)c1ccccc1O,i,i,nt,i,i,75.1
O=C(CCc1ccccc1)Nc1ccc(N2CCCCC2)cc1,i,i,i,nt,i,50
COc1ccc(C(=O)/C(=C/N(C)C)S(=O)(=O)c2ccccc2)cc1,i,i,94.0,i,i,nt
COc1ccc(OC)c(/C=C/C(=O)Nc2ccc(OC)nc2)c1,i,i,i,i,i,nt
O=C(NCC1CCCO1)c1ccc2[nH]c3c(c2c1)CCCC3 (stereo not drawn),i,i,i,i,nt,44.5
Cc1ccc(C(=O)Nc2ncc(Cc3ccccc3)s2)o1,i,i,i,51,i,i
Cn1cnc(S(=O)(=O)N[C@H]2CC[C@@H](CC(=O)Nc3ccc(-c4ccccc4)cc3)O[C@H]2CO)c1,nt,nt,nt,nt,nt,i
COc1ccc(OC)c(NC(=O)COC(=O)c2n[nH]c3ccccc23)c1,i,i,i,i,nt,i
CC(C)(C)c1nnc(NC(=S)Nc2ccccc2)s1,i,i,i,i,i,75
O=C(COc1ccccc1Cl)c1ccc[nH]1,i,i,i,i,i,nt
C[C@@H]1CCCCO[C@@H](CN(C)S(C)(=O)=O)[C@H](C)CN([C@H](C)CO)C(=O)c2cc(NC(=O)C3CCCCC3)ccc2O1,nt,nt,nt,nt,nt,i
SMILES,A3A deaminase,APOBEC3G inh,MITF act,Wnt act,PHOSPHO1 inh,esBAF inh
C[C@H](CO)N1C[C@H](C)[C@H](CN(C)C(=O)Nc2ccccc2)Oc2c(NS(=O)(=O)c3ccc(Cl)cc3)cccc2C1=O,nt,nt,nt,nt,nt,i
Cc1ccccc1CSCC(=O)NC1CCCC1,i,i,i,nt,i,i
C[C@H](CO)N1C[C@H](C)[C@@H](CN(C)Cc2ccncc2)Oc2ccc(NC(=O)CCCN(C)C)cc2C1=O,nt,nt,nt,nt,nt,i
O=C(c1coc2ccc(O)cc12)C1CC1,i,i,i,nt,i,i
C[C@H](CO)N1C[C@H](C)[C@@H](CN(C)Cc2ccc(Oc3ccccc3)cc2)Oc2ccc(NC(=O)Cc3ccccc3)cc2C1=O,nt,nt,nt,nt,nt,i
COc1ccc(C(=O)COc2ccc(C)cc2NC(C)=O)cc1,i,i,nt,56,i,nt
COc1ccc(C(=O)Nc2ccc(C3CC3(Cl)Cl)cc2)cc1 (stereo not drawn),i,i,i,i,71.4,90.9
CO[C@@H]1CN(C)C(=O)c2cc(NS(=O)(=O)c3cccc(F)c3)ccc2OC[C@H](C)N(C(=O)Cc2cccnc2)C[C@H]1C,nt,nt,nt,nt,nt,i
COc1ccc(-c2cc(-c3ccccc3O)[nH]n2)cc1,i,i,i,nt,i,nt
COc1ccc(-c2cc(-c3ccccc3)n[nH]2)c(O)c1,i,i,i,i,i,83
Cc1ccc2cc3cc(C(=O)NCCC(C)C)oc3nc2c1,i,i,i,nt,i,nt
Cc1n[nH]c(=O)nc1N/N=C/c1ccco1,i,i,i,48.7,i,nt
CC(=O)CSc1ncnc2c1cnn2-c1ccccc1,i,i,i,42,i,i
COc1cc(CNn2cn[nH]c2=S)cc(Cl)c1OCc1ccc(F)cc1,i,i,i,i,i,nt
COc1cccc(CN(C(=O)c2cc3ccccc3oc2=O)C2CC2)c1,i,i,nt,?,i,56.7
O=C(C[C@H]1C=C[C@H](NC(=O)Nc2cc(F)ccc2F)[C@H](CO)O1)NCCCN1CCOCC1,nt,nt,nt,nt,nt,i
CN(C)/C=C/C(=O)/C=C/c1ccc(Cl)cc1,i,i,i,71,i,nt
CCCN1[C@@H]2c3ccc(-c4ccccc4OC)c(=O)n3C[C@@H]2[C@@H](CO)[C@@H]1C(=O)N1CCCCC1,nt,nt,nt,nt,nt,i
O=S(=O)(NCCSc1nnnn1-c1ccccc1)c1cccs1,i,i,i,i,i,53
COC(=O)C[C@@H]1C=C[C@H](NC(=O)Nc2ccc(C(F)(F)F)cc2)[C@H](CO)O1,nt,nt,nt,nt,nt,i
CC(=O)N1[C@@H]2c3ccc(C4=CCCCC4)c(=O)n3C[C@H]1[C@H](CO)[C@H]2C(=O)N[C@H](C)c1ccccc1,nt,nt,nt,nt,nt,i
CC[n+]1c(/C=C/c2cc([N+](=O)[O-])ccc2O)ccc2ccccc21,i,i,nt,i,i,43
COC(=O)CSc1nc(C)c(C)c(C)c1C(N)=O,i,i,i,i,62.2,i
C[C@H](CO)N1C[C@H](C)[C@H](CN(C)Cc2ccc(Cl)c(Cl)c2)Oc2ccc(NS(=O)(=O)c3cn(C)cn3)cc2C1=O,nt,nt,nt,nt,nt,i
Oc1ccc(-c2csc(NCc3ccco3)n2)cc1,i,i,nt,i,i,49
Cc1cc(CN(C)C(=O)c2cc(COc3ccc(C)c(C)c3)on2)on1,i,i,?,i,i,?
COc1ccc(N=Cc2c(O)c3ccccc3n2C(C)=O)cc1,i,i,i,30,i,i
O=C(CC1CCCC1)Nc1ccc2c(c1)CCC2,i,i,i,i,i,84.4

# From PubChem
